# Results published in PubChem BioAssay (NCATS).
# Inconclusive results are not listed. Active and inactive are the calls of the source. The call rests on the fitted dose curve; in most records, active means well fitted curve in the direction sought with a large enough effect; inconclusive means small, poorly fitted or top-dose-only effect, or another doubt; inactive means no such curve, though single readings can be large; an effect the other way counts as inactive or inconclusive.
# Target: Thioredoxin reductase 1, cytoplasmic (Rattus norvegicus) (UniProt O89049)
# Assay: qHTS Assay for Inhibitors of Mammalian Selenoprotein Thioredoxin Reductase 1 (TrxR1) (AID 488773); further: nearly all actives have a fitted effect of over 40% in size; further: potency means the concentration at half of the fitted maximal effect;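 on activity change, negative = inhibition: drop in NADPH fluorescence over an 8 min run after selenite addition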
# Conditions: purified TrxR1 enzyme activity; Potency: inhibition; series mostly up to 57.1 µM; activity change, negative = inhibition: at the top concentration
# Summary of the method: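 Inhibition is scored from the loss of NADPH fluorescence between first and last reads of an 8-min kinetic run. Selenite (400 uM) was the substrate, added after 15 min compound preincubation at room temperature.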
# On the % scale 0 is the no-effect control and ±100 the full control effect.
# Chain of Thioredoxin reductase 1, cytoplasmic (Rattus norvegicus) (O89049 whole entry, looked up): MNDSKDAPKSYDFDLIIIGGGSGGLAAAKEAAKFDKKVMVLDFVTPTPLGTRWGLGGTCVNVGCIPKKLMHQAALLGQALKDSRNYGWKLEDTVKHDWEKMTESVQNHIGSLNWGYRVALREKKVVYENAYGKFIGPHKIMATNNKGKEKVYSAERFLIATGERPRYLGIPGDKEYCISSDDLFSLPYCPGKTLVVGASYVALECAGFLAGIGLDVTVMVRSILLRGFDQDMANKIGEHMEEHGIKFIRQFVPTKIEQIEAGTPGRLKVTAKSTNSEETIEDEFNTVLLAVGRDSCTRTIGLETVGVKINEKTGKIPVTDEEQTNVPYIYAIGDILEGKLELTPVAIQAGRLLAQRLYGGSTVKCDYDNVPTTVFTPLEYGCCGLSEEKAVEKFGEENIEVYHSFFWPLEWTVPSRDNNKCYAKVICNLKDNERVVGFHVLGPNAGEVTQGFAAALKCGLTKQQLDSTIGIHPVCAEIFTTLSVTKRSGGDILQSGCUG
SMILES,"activity change, negative = inhibition",Potency
COC(=O)N1CCN(C(=O)Cc2ccc(Cl)c(Cl)c2)C(CN2CCCC2)C1 (centres undefined),2.97% (inactive),–
COc1ccc2c(c1)C13CCCCC1C(C2)N(C)CC3 (centres undefined),-7.59% (inactive),–
C[C@]12Cc3cn4c(nc3C=C1CCC1C2CC[C@@]2(C)[C@H]1CC[C@@]2(O)C#N)nc1ccccc14 (some centres undefined),3.55% (inactive),–
CCCn1c(=O)c2[nH]c(C3CCCC3)nc2n(CCCOC(=O)c2ccc(S(=O)(=O)F)cc2)c1=O,6.52% (inactive),–
Cc1cc([C@@H]2CCCN2C)on1,9.38% (inactive),–
N=C(N)c1ccc(CS(=O)(=O)F)cc1,-8.98% (inactive),–
C[N+]1(C)CCOC(O)(c2ccc(-c3ccc(C4(O)C[N+](C)(C)CCO4)cc3)cc2)C1 (centres undefined),0.506% (inactive),–
C[N+]1(C)C2CCC1CC(OC(=O)c1c[nH]c3ccccc13)C2 (centres undefined),-0.556% (inactive),–
NC(N)=Nc1ccc2[nH]c3c(c2c1)C[C@@]1(O)[C@H]2Cc4ccc(O)c5c4[C@@]1(CCN2CC1CC1)[C@H]3O5,–,26700 nM (active)
Nc1ccc(CCN2CCN(c3cccc(C(F)(F)F)c3)CC2)cc1,-14.5% (inactive),–
Cc1[nH]c2ccc(O)cc2c1CCN,-0.877% (inactive),–
CC(=O)c1c(O)c(C)c(O)c(Cc2c(O)c3c(c(C(=O)/C=C/c4ccccc4)c2O)OC(C)(C)C=C3)c1O,–,2120 nM (active)
C=CCN1CC[C@]23c4c5ccc(O)c4O[C@H]2/C(=N/NC(=O)c2ccccc2)CC[C@@]3(O)[C@H]1C5,-9.98% (inactive),–
C[C@@H]1O[C@H](C[N+](C)(C)C)CS1,12% (inactive),–
CC(N)Cc1c[nH]c2ccc(OCc3cccs3)cc12 (centres undefined),-3.34% (inactive),–
NC(C(=O)O)c1cc(=O)[nH]o1 (centres undefined),0.893% (inactive),–
CN(N=O)c1cc(O)ccc1O,–,752 nM (active)

# Target: Flap endonuclease 1 (Homo sapiens) (UniProt P39748)
# Assay: qHTS Validation Assay for the Inhibitors of Human Flap endonuclease 1 (FEN1) (AID 488816)
# Conditions: FEN1 nuclease activity, fluorogenic DNA substrate; series mostly up to 57.1 µM; activity, negative = inhibition: at the top concentration
# Summary of the method: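 Steps: add FEN1 (10 nM reagent) or buffer only; pin compounds; hold 15 min at room temperature; start with substrate, 50 nM final; read at 0 and 15 min; correct, normalize and fit a four-parameter Hill curve.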
# Chain of Flap endonuclease 1 (Homo sapiens) (P39748 whole entry, looked up): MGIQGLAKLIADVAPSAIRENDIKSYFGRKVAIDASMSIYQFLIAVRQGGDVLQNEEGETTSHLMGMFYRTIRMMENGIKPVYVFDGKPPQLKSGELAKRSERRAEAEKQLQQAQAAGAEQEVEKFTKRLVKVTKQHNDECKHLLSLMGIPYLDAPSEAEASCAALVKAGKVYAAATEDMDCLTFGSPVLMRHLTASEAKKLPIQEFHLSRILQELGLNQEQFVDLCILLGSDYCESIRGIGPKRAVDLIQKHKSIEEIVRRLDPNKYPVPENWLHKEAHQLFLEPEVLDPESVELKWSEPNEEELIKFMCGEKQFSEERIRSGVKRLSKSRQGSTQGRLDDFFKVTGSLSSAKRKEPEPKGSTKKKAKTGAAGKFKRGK
row,SMILES,"activity, negative = inhibition"
1,CCCC[N+]1(C)C2CC(OC(=O)[C@H](CO)c3ccccc3)CC1C1OC12 (some centres undefined),-5.79% (inactive)
2,CC(N)Cc1c[nH]c2ccc(O)cc12 (centres undefined),-5.46% (inactive)
3,COc1ccc2c(c1)[C@@]13CCCC[C@H]1[C@@H](C2)NCC3,-1.33% (inactive)
4,O=c1c2ccccc2[se]n1-c1ccccc1,-1.75% (inactive)
5,c1ccc2cc(CC3=NCCN3)ccc2c1,-9.19% (inactive)
6,Ic1ccccc1CNC1C2CCN(CC2)C1C(c1ccccc1)c1ccccc1 (centres undefined),-5.71% (inactive)
7,OCc1cnc[nH]1,-4.27% (inactive)
8,CC(C)NP(=O)(NC(C)C)OP(=O)(NC(C)C)NC(C)C,-2.99% (inactive)
9,C=CCN(C1=NCCN1)c1c(Cl)cccc1Cl,-0.768% (inactive)
10,C[N+]1(C)CCc2cc3c(cc2[C@H]1[C@@H]1OC(=O)c2c1ccc1c2OCO1)OCO3,-9.42% (inactive)
11,COc1ccc2c(c1)/C(=C/c1cnc[nH]1)C(=O)N2,-25.6% (inactive)
12,COc1ccc(CNC(=O)/C=C/c2ccc3[nH]cc(CCN(C)C)c3c2)cc1,-9.77% (inactive)
13,CCCCCCCCCCCCCC(=O)O[C@@H]1[C@@H](C)[C@@]2(O)[C@@H](C=C(CO)C[C@@]3(O)C(=O)C(C)=C[C@@H]23)C2C(C)(C)[C@@]21OC(C)=O (some centres undefined),-11.1% (inactive)
14,Oc1ccc2c3c1O[C@H]1c4[nH]c5ccccc5c4C[C@@]4(O)C(C2)N(CC2CC2)CCC314 (some centres undefined),-14.2% (inactive)
15,CN1CC[C@@]2(C)c3cc(O)ccc3N(C)C12 (some centres undefined),-14.5% (inactive)
16,C[N+](C)(C)CC#CCOC(=O)Nc1cccc(Cl)c1,-4.03% (inactive)

row,SMILES,"activity, negative = inhibition"
1,Oc1ccc2c3c1O[C@H]1c4oc5ccccc5c4C[C@@]4(O)C(C2)N(CC2CC2)CCC314 (some centres undefined),-6.46% (inactive)
2,CN1CCC(c2c[nH]c3ccc(O)cc23)CC1,-5.54% (inactive)
3,COC(=O)N1CCN(C(=O)Cc2ccc(Cl)c(Cl)c2)C(CN2CCCC2)C1 (centres undefined),-1.92% (inactive)
4,COc1ccc2c(c1)C13CCCCC1C(C2)N(C)CC3 (centres undefined),-9.24% (inactive)
5,C[C@]12Cc3cn4c(nc3C=C1CCC1C2CC[C@@]2(C)[C@H]1CC[C@@]2(O)C#N)nc1ccccc14 (some centres undefined),-15.1% (inactive)
6,CCCn1c(=O)c2[nH]c(C3CCCC3)nc2n(CCCOC(=O)c2ccc(S(=O)(=O)F)cc2)c1=O,-12% (inactive)
7,Cc1cc([C@@H]2CCCN2C)on1,-0.549% (inactive)
8,N=C(N)c1ccc(CS(=O)(=O)F)cc1,-5.22% (inactive)
9,C[N+]1(C)CCOC(O)(c2ccc(-c3ccc(C4(O)C[N+](C)(C)CCO4)cc3)cc2)C1 (centres undefined),-18.9% (inactive)
10,C[N+]1(C)C2CCC1CC(OC(=O)c1c[nH]c3ccccc13)C2 (centres undefined),-24.7% (inactive)
11,Nc1ccc(CCN2CCN(c3cccc(C(F)(F)F)c3)CC2)cc1,-3.24% (inactive)
12,Cc1[nH]c2ccc(O)cc2c1CCN,-0.141% (inactive)
13,CC(=O)c1c(O)c(C)c(O)c(Cc2c(O)c3c(c(C(=O)/C=C/c4ccccc4)c2O)OC(C)(C)C=C3)c1O,-18.1% (inactive)
14,C=CCN1CC[C@]23c4c5ccc(O)c4O[C@H]2/C(=N/NC(=O)c2ccccc2)CC[C@@]3(O)[C@H]1C5,0.377% (inactive)
15,CC(N)Cc1c[nH]c2ccc(OCc3cccs3)cc12 (centres undefined),-3.06% (inactive)
16,NC(C(=O)O)c1cc(=O)[nH]o1 (centres undefined),-0.167% (inactive)
